Assay outcomes from PubChem BioAssay.
Rows were chosen to be rich in hits. Some 10% of all compounds tested hit in one or more screens of this group.
CtBP-E1A inh: blocks the CtBP interaction with E1A; AlphaScreen GST-E1A/His-CtBP binding, 1536-well; stronger effect = lower value; activity change, % (concentration not given with the values); actives 0.49% (n = 340,000); AID 651724; in the data active means activity change below about -65%; inconclusive means mostly about -30% to -63%; further: on the % scale 0 is the no-effect control and ±100 the full control effect
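Homogeneous bead-based format: GST-tagged E1A captured on glutathione donor beads, His-tagged CtBP on nickel acceptor beads; compounds precede bead addition by 2 h at 37 °C.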
HP1b binding inh: blocks HP1-beta chromodomain binding to methylated histone tails; Potency, µM (highest dose often 114 µM), inactives show at the highest dose activity change, negative = inhibition, actives largely listed as inhibitors; actives 0.56% (n = 390,000); AlphaScreen HP1-beta / biotin-H3K9me3 peptide binding; P83916; further: potency means the concentration at half of the fitted maximal effect; nearly all actives have a fitted effect of over 70% in size
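AlphaScreen: HP1-beta (50 nM) preformed 30 min with biotin-H3(1-18)K9me3 peptide (50 nM) in PBS pH 7.4, 0.01% Tween-20. Compound added for 30 min at RT, then streptavidin donor/nickel chelate acceptor beads (10 ug/mL) for 30 min.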
G9a block: G9a (human) methyltransferase inhibition. Q96KQ7. Potency, µM (doses to about 102 µM), for inactives: at the highest dose activity, negative = inhibition, most hits filed as inhibitors. AID 504332. actives 8.8% (n = 350,000). G9a H3K9 monomethylation, AlphaScreen, 2 h; further: potency means the concentration at half of the fitted maximal effect; on the % scale 0 is the no-effect control and ±100 the full control effect; nearly all actives have a fitted effect of over 75% in size
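Step 1: enzyme (final 20 nM) with compound, 15 min RT. Step 2: substrate peptide 500 nM and SAM 20 uM, 2 h RT. Step 3: anti-H3K9me1 antibody and AlphaScreen beads, 10 min, then plate read.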
JMJD2A Tudor inh: JMJD2A Tudor domain (human) inhibition | O75164 | AlphaScreen JMJD2A-Tudor / H3K4me3 peptide binding | Potency, µM (highest dose often 114 µM), inactives show at the highest dose activity change, negative = inhibition, usual class: inhibitors | actives 4.4% (n = 390,000) | AID 504339; further: potency means the concentration at half of the fitted maximal effect; on the % scale 0 is the no-effect control and ±100 the full control effect; nearly all actives have a fitted effect of over 50% in size
BAZ2B inh: blocks human BAZ2B; AlphaScreen BAZ2B-H3K14Ac peptide displacement; Potency, µM (series often up to 114 µM), for the others: at the top dose activity change, negative = inhibition, actives largely listed as inhibitors; actives 4.4% (n = 360,000); Q9UIF8; further: potency means the concentration at half of the fitted maximal effect; on the % scale 0 is the no-effect control and ±100 the full control effect; nearly all actives have a fitted effect of over 60% in size
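AlphaScreen luminescence quantifies BAZ2B engagement of H3K14Ac peptide; the protein and biotinylated peptide are both at 50 nM final, buffer PBS pH 7.4 with 0.01% Tween-20, all steps at room temperature.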
Six1-Eya2 blk: inhibitors of human Six1/Eya2 interaction | Q15475+O00167 | activity change, % (no concentration beside the values) | actives 0.56% (n = 360,000) | AlphaScreen GST-Six1/His-Eya2 binding, biochemical; stronger effect = lower value | AID 651725; in the data active means activity change below about -65%; inconclusive means mostly about -30% to -63%; further: on the % scale 0 is the no-effect control and ±100 the full control effect
Target sequence (O00167 whole entry, looked up): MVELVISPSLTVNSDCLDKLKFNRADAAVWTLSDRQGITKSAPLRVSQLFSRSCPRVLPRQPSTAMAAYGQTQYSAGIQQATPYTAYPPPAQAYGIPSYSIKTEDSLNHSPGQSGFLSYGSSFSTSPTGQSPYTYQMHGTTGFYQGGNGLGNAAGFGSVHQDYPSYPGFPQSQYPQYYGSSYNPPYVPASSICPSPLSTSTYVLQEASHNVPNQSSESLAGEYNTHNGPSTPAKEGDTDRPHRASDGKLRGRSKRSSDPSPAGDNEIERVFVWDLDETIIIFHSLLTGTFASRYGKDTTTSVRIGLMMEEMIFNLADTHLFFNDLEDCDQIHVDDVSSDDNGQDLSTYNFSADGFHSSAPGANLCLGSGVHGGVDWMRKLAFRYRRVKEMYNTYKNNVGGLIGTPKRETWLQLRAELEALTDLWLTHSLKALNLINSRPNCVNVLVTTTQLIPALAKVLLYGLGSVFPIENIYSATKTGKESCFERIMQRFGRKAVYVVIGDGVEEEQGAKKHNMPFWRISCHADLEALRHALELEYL
Target sequence (Q15475 whole entry, looked up): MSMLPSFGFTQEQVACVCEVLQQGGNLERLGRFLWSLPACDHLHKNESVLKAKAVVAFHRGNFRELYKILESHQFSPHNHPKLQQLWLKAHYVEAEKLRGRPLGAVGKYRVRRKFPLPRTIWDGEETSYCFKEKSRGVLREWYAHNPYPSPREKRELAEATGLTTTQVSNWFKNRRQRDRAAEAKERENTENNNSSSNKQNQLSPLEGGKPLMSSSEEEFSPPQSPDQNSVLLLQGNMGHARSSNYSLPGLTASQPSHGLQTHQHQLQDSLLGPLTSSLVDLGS
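AlphaScreen luminescence read after one hour at 37 °C in darkness. Pin-transferred compounds met GST-Six1 and His-Eya2 protein (5X stock 250 nM/500 nM) plus glutathione donor and Ni-chelate acceptor beads (5X, 50 ug/mL).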
Starred values were filed as active, the others as inactive; ? = inconclusive; / = no result shown; [ ] = dose if it differs, or a comment. Unless noted, the call rests on the fitted dose curve; in most records, active means well fitted inhibition curve with a large enough effect; inconclusive means small, poorly fitted or top-dose-only effect; inactive means no such curve, though single readings can be large or run the other way.

SMILES	CtBP-E1A inh	HP1b binding inh	G9a block	JMJD2A Tudor inh	BAZ2B inh	Six1-Eya2 blk
COc1ccccc1CN1CCC2(CC1)CCN(C(=O)c1ccco1)CC2	/	/	-6%[12.7 µM]	/	/	/
Cc1ccc(Cl)cc1N1CCN(C(=O)c2ccc3c(c2)CCN3S(=O)(=O)c2ccccc2)CC1	/	26%	-9%[59 µM]	-13%	-20%	/
COc1ccc(-c2nnc(C3CCN(C(=O)c4ccccc4F)CC3)o2)cc1	/	-3%	14µM*	56µM*	?	/
COCCCN1CN=C(NS(=O)(=O)c2ccc(NC(C)=O)cc2)NC1	/	4%	-6%[59 µM]	3%	-28%	/
CC(C)CNC(=O)C1(C)CCCN1C(=O)c1cc2ccccc2s1 (stereo not drawn)	0	/	/	/	/	28
CCOC(=O)c1sc(NC(=O)c2cccnc2)c(C#N)c1C	0	27%	11µM*	-9%	-8%	8
Cc1cc(O)c(NC(=O)c2ccc(Br)o2)cc1C	-3	2%	26%[12.7 µM]	-26%	50µM*	-1
C=CCN1c2ccccc2C(=O)CS1(=O)=O	-4	26%	-7%[2.33 µM]	-7%	2%	9
CC1C=CC(C)C(C(=O)O)C1C(=O)O (stereo not drawn)	-15	-5%	?	45µM*	50µM*	?
CC(C)C(CCNC(=O)CN1C(=O)c2ccccc2C1=O)c1ccco1 (stereo not drawn)	1	34%	-26%[59 µM]	-19%	-2%	-1
Cc1cc(Br)ccc1NC(=O)Cn1cc(S(=O)(=O)N2CCN(c3ccccc3F)CC2)c2ccccc2c1=O	/	21%	-3%[59 µM]	-13%	1%	/
Cc1ccn2c(Nc3ccc(F)cc3)c(-c3ccccn3)nc2c1	/	-14%	-48%[59 µM]	25µM*	14µM*	/
CC(=O)c1nc(N2C(=O)CC(Cc3ccc(C)cc3)C2=O)sc1C (stereo not drawn)	1	37%	1.4µM*	-24%	?	-4
CCn1cnc2c(Nc3ccc(Cc4cccnc4)cc3)nc(C#N)nc21	/	/	/	-23%	/	/
COc1cc(C(C[N+](=O)[O-])c2c(N)n(C)c(=O)n(C)c2=O)ccc1O (stereo not drawn)	4	-4%	50µM*	-9%	-27%	4
COCCCn1cc(CN2CC(N3CCN(C4CCN(C)CC4)CC3)CS2(=O)=O)nn1 (stereo not drawn)	0	/	/	/	/	-10
Nc1ccc(O)c2c1C(=O)c1ccccc1C2=O	-86*	?	7.1µM*	5.6µM*	4µM*	-85*
O=C(CNc1ccc(Br)cc1)c1ccc(O)cc1	0	-13%	45µM*	?	1%	-1
COc1cc(-c2cc(C(=O)Nc3ccc(S(N)(=O)=O)cc3)c3ccccc3n2)cc(OC)c1OC	2	22%	-47%	-21%	16%	-3
CC(=O)Nc1cc(NC(C)=O)cc(C(=O)N2CCCC3CCCCC32)c1 (stereo not drawn)	-13	?	50µM*	56µM*	50µM*	-27
COc1cccc(/C=N/Nc2nccnc2Cl)c1O	-93*	21%	61%[12.7 µM]	40µM*	14µM*	-79*
Oc1[nH]c2ccccc2c1C=Nc1ccc2c(c1)OCCO2	-16	-7%	-5%	?	35µM*	-11
Cc1[nH]n(-c2ccccc2)c(=O)c1N=Nc1ccccc1	-27	?	3.5µM*	11µM*	2.5µM*	?
C=C(C)CC1Nc2ccccc2NC1CC(=C)C (stereo not drawn)	-10	-39%	?	79µM*	50µM*	-17
CCNS(=O)(=O)c1ccc(NC(=S)NCc2ccco2)cc1	-4	-11%	14µM*	-19%	-8%	-8
CC(C)C(O)(C#CCN1CCCCC1)c1ccccc1 (stereo not drawn)	6	17%	6%[12.7 µM]	-8%	2%	4
